Test results: PubChem BioAssay (NCI)
The panel holds about 83,000 compounds, 20% with a hit somewhere; the sample as a whole holds those more often.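 Values shown are percent growth following 48 h exposure of cells in 96-well plates to a single concentration of compound; below 10 was considered active.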 Activity calls are given as the source filed them.

Assays:
Test in all cases: NCI-60 one-dose screen, 48 h (100 = growth as untreated, 0 = no growth, -100 = all killed)
Settings in all cases: 10 µM unless noted
HCT-15 colon = system: HCT-15 colon
HT29 colon = system: HT29 colon
SNB-75 CNS = system: SNB-75 CNS
SNB-19 CNS = system: SNB-19 CNS
U251 CNS = system: U251 CNS
PC-3 prostate = system: PC-3 prostate
SK-MEL-5 melanoma = system: SK-MEL-5 melanoma
UACC-62 melanoma = system: UACC-62 melanoma
LOX IMVI melanoma = system: LOX IMVI melanoma
SK-MEL-28 melanoma = system: SK-MEL-28 melanoma
SK-MEL-2 melanoma = system: SK-MEL-2 melanoma
EKVX NSCLC = system: EKVX NSCLC
SN12C renal = system: SN12C renal
UO-31 renal = system: UO-31 renal
TK-10 renal = system: TK-10 renal
ACHN renal = system: ACHN renal
CAKI-1 renal = system: CAKI-1 renal
A498 renal = system: A498 renal
CCRF-CEM leukemia = system: CCRF-CEM leukemia
MOLT-4 leukemia = system: MOLT-4 leukemia

Measured: growth

CO[C@H](C(=O)[C@@H](O)[C@@H](C)O)[C@@H]1Cc2cc3cc(O[C@H]4C[C@@H](O[C@H]5C[C@@H](O)[C@H](O)C(C)O5)[C@H](O)C(C)O4)c(C)c(O)c3c(O)c2C(=O)[C@H]1O[C@H]1C[C@@H](O[C@H]2C[C@@H](O[C@H]3C[C@](C)(O)C(=O)C(C)O3)[C@@H](O)C(C)O2)[C@H](O)C(C)O1 (stereo not given in full)
active: HT29 colon -13.9% | SNB-75 CNS -65.5% | U251 CNS 2.98% | PC-3 prostate 6.86% | SK-MEL-5 melanoma -32.2% | UACC-62 melanoma -30.7% | LOX IMVI melanoma -5.83% | SK-MEL-28 melanoma -18.8% | SK-MEL-2 melanoma -57.6% | EKVX NSCLC 0.189% | UO-31 renal -11.3% | TK-10 renal -10.9% | ACHN renal 2.84% | CAKI-1 renal 1.12% | A498 renal -33% | MOLT-4 leukemia 1.04%
inactive: HCT-15 colon 20.2% | SNB-19 CNS 10.8% | SN12C renal 13.6% | CCRF-CEM leukemia 10.3%

C#Cc1cccc(Nc2nc3cc([N+](=O)[O-])ccc3nc2Nc2ccc(O)cc2)c1
inactive: SNB-75 CNS 43.8% | SNB-19 CNS 23.3% | SK-MEL-5 melanoma 47.1% | SK-MEL-28 melanoma 21.5% | EKVX NSCLC 23.1% | SN12C renal 24.9% | UO-31 renal 14.6% | CAKI-1 renal 36.4% | A498 renal 49.4%
active: HCT-15 colon 0.208% | HT29 colon -80.7% | U251 CNS 2.57% | PC-3 prostate 2.88% | UACC-62 melanoma -15.9% | LOX IMVI melanoma -87.5% | SK-MEL-2 melanoma -29.5% | TK-10 renal 3.86% | ACHN renal 9.93% | CCRF-CEM leukemia 6.32% | MOLT-4 leukemia 0.253%

CCCCCN(CCCCC)C(=O)C(CCC(=O)O)NC(=O)c1ccc(Cl)c(Cl)c1 (stereo not given)
inactive: HCT-15 colon 112% | HT29 colon 109% | SNB-75 CNS 93.3% | SNB-19 CNS 112% | U251 CNS 101% | PC-3 prostate 93% | SK-MEL-5 melanoma 90.5% | UACC-62 melanoma 98.4% | LOX IMVI melanoma 99.9% | SK-MEL-28 melanoma 105% | SK-MEL-2 melanoma 105% | EKVX NSCLC 109% | SN12C renal 100% | UO-31 renal 80.4% | TK-10 renal 124% | ACHN renal 100% | CAKI-1 renal 91.3% | A498 renal 83.8% | CCRF-CEM leukemia 114% | MOLT-4 leukemia 102%

COc1ccc(-c2nc3ccccc3n3cccc23)cc1
inactive: HCT-15 colon 142% | HT29 colon 107% | SNB-75 CNS 107% | SNB-19 CNS 140% | U251 CNS 100% | PC-3 prostate 78.6% | SK-MEL-5 melanoma 99% | UACC-62 melanoma 88.3% | LOX IMVI melanoma 90% | SK-MEL-28 melanoma 111% | SK-MEL-2 melanoma 111% | EKVX NSCLC 97.2% | SN12C renal 95.1% | UO-31 renal 45.7% | TK-10 renal 138% | ACHN renal 105% | CAKI-1 renal 85.5% | A498 renal 99.4% | CCRF-CEM leukemia 89.9% | MOLT-4 leukemia 101%

COc1cc(OC)c2sc(-c3ccc(-n4cncc4-c4ccc(OC)c(N)c4)cc3)nc2c1
inactive: HCT-15 colon 73.9% | HT29 colon 74.3% | SNB-75 CNS 81.8% | SNB-19 CNS 80.1% | U251 CNS 67.2% | PC-3 prostate 50.4% | SK-MEL-5 melanoma 53.1% | UACC-62 melanoma 85.6% | LOX IMVI melanoma 90.2% | SK-MEL-28 melanoma 104% | SK-MEL-2 melanoma 99.6% | EKVX NSCLC 64.5% | SN12C renal 87% | UO-31 renal 60.6% | TK-10 renal 82.8% | ACHN renal 90.4% | CAKI-1 renal 60.9% | A498 renal 77.8% | CCRF-CEM leukemia 59.2% | MOLT-4 leukemia 58.3%

CC(C)(C)c1ccc(OC(=O)Nc2ccccc2)cc1
inactive: HCT-15 colon 104% | HT29 colon 101% | SNB-75 CNS 106% | SNB-19 CNS 109% | U251 CNS 101% | PC-3 prostate 96.3% | SK-MEL-5 melanoma 104% | UACC-62 melanoma 110% | LOX IMVI melanoma 102% | SK-MEL-28 melanoma 122% | SK-MEL-2 melanoma 103% | EKVX NSCLC 111% | SN12C renal 100% | UO-31 renal 87% | TK-10 renal 98.7% | ACHN renal 102% | CAKI-1 renal 104% | A498 renal 97.7% | CCRF-CEM leukemia 87.1% | MOLT-4 leukemia 56.6%

CN1C2CCC1/C(=C\c1ccc(F)cc1)C(=O)/C2=C/c1ccc(F)cc1
active: MOLT-4 leukemia 9.91%
inactive: HCT-15 colon 38.7% | HT29 colon 15.5% | SNB-75 CNS 59.6% | SNB-19 CNS 55.7% | U251 CNS 16.2% | PC-3 prostate 34.5% | SK-MEL-5 melanoma 40.1% | UACC-62 melanoma 26.4% | LOX IMVI melanoma 28.2% | SK-MEL-28 melanoma 73% | SK-MEL-2 melanoma 50% | EKVX NSCLC 60.4% | SN12C renal 37.8% | UO-31 renal 49.7% | TK-10 renal 73.1% | ACHN renal 55.5% | CAKI-1 renal 54.8% | A498 renal 73.3% | CCRF-CEM leukemia 16.5%

COc1ccc2nc3ccccc3c(NCc3ccc(Cl)cc3)c2c1
active: HCT-15 colon 5.04% | HT29 colon -2.29% | U251 CNS 2.55% | LOX IMVI melanoma -86.3% | SK-MEL-28 melanoma 7.07% | UO-31 renal 1.86% | A498 renal 8.58% | CCRF-CEM leukemia 8.43% | MOLT-4 leukemia -8.25%
inactive: SNB-75 CNS 57.6% | SNB-19 CNS 26.4% | PC-3 prostate 19.5% | SK-MEL-5 melanoma 11.7% | UACC-62 melanoma 64.7% | SK-MEL-2 melanoma 71.3% | EKVX NSCLC 33.8% | SN12C renal 22.1% | TK-10 renal 52.9% | ACHN renal 17.1% | CAKI-1 renal 21.4%

CCC(=O)OCc1ccc(OC)cc1
inactive: HCT-15 colon 108% | HT29 colon 102% | SNB-75 CNS 104% | SNB-19 CNS 100% | U251 CNS 97.3% | PC-3 prostate 88.1% | SK-MEL-5 melanoma 108% | UACC-62 melanoma 105% | LOX IMVI melanoma 98% | SK-MEL-28 melanoma 111% | SK-MEL-2 melanoma 112% | EKVX NSCLC 107% | SN12C renal 91% | UO-31 renal 82% | TK-10 renal 107% | ACHN renal 103% | CAKI-1 renal 96.6% | A498 renal 144% | CCRF-CEM leukemia 99.4% | MOLT-4 leukemia 95.3%

CC(C)[C@@]12C[C@@H](OC(=O)[C@H]3CO3)[C@@](C)(O1)[C@@H]1CC[C@@H](C)[C@H]1[C@@H]2OC(=O)/C=C/c1ccccc1
inactive: HCT-15 colon 55.5% | HT29 colon 84.3% | SNB-75 CNS 71.4% | SNB-19 CNS 86.6% | U251 CNS 67.8% | PC-3 prostate 60.7% | SK-MEL-5 melanoma 93.4% | UACC-62 melanoma 70.1% | LOX IMVI melanoma 70.9% | SK-MEL-28 melanoma 106% | SK-MEL-2 melanoma 82.4% | EKVX NSCLC 71.9% | SN12C renal 52.5% | TK-10 renal 103% | ACHN renal 23.5% | CAKI-1 renal 46.6% | CCRF-CEM leukemia 81.9% | MOLT-4 leukemia 72.8%
active: UO-31 renal -8.95% | A498 renal -61.1%

Cn1c(=O)c2c(nc(N/N=C/c3ccccc3Cl)n2C)n(C)c1=O
inactive: HCT-15 colon 105% | HT29 colon 93.6% | SNB-75 CNS 93.6% | SNB-19 CNS 108% | U251 CNS 101% | PC-3 prostate 99.3% | SK-MEL-5 melanoma 109% | UACC-62 melanoma 104% | LOX IMVI melanoma 98.2% | SK-MEL-28 melanoma 122% | SK-MEL-2 melanoma 81.6% | EKVX NSCLC 106% | SN12C renal 99% | UO-31 renal 81.5% | TK-10 renal 101% | ACHN renal 103% | CAKI-1 renal 97.8% | A498 renal 170% | CCRF-CEM leukemia 94.5% | MOLT-4 leukemia 95.7%

CCCCCCCCCCCCNC(=O)N[C@H](C(=O)N[C@H]1/C=C/CCNC(=O)/C=C/[C@H](C)NC1=O)C(C)C
active: SNB-75 CNS -94.9% | SNB-19 CNS -25.8% | U251 CNS -95.3% | PC-3 prostate -24% | SK-MEL-5 melanoma -100% | UACC-62 melanoma -88.8% | LOX IMVI melanoma -89.2% | SK-MEL-28 melanoma -70.2% | SK-MEL-2 melanoma 8.32% | SN12C renal -42.4% | TK-10 renal 8.32% | A498 renal -55.3% | CCRF-CEM leukemia -5.12% | MOLT-4 leukemia -29%
inactive: HCT-15 colon 27.9% | HT29 colon 11.8% | EKVX NSCLC 25% | UO-31 renal 36.7% | ACHN renal 16.6% | CAKI-1 renal 35.8%

COc1ccc(-c2cnnn2-c2nonc2-n2cccc2)cc1
inactive: HCT-15 colon 21.4% | SNB-19 CNS 37.6% | U251 CNS 22.1% | PC-3 prostate 28.8% | SK-MEL-5 melanoma 31.9% | UACC-62 melanoma 24.1% | LOX IMVI melanoma 34.1% | SK-MEL-28 melanoma 18.4% | SK-MEL-2 melanoma 54.6% | EKVX NSCLC 55.6% | SN12C renal 43.9% | UO-31 renal 44.2% | TK-10 renal 63.7% | ACHN renal 48.2% | CAKI-1 renal 45.5% | CCRF-CEM leukemia 14.1%
active: HT29 colon 8.25% | SNB-75 CNS -15.9% | A498 renal -4.22% | MOLT-4 leukemia 5.61%

CC1OC(n2c3ccccc3c3c4c(c5c6ccccc6[nH]c5c32)C(=O)N(CCN[C@H]2CCC[C@@H]2N)C4=O)CC(O)C1O (stereo not given in full)
inactive: HCT-15 colon 82.6% | HT29 colon 12.9% | SNB-75 CNS 24.1% | SNB-19 CNS 17% | U251 CNS 14.5% | PC-3 prostate 16.8% | SK-MEL-5 melanoma 23.7% | UACC-62 melanoma 42.1% | LOX IMVI melanoma 20.3% | SK-MEL-28 melanoma 68.6% | SK-MEL-2 melanoma 74.5% | EKVX NSCLC 45.9% | SN12C renal 17.9% | UO-31 renal 66.8% | TK-10 renal 52.8% | ACHN renal 45.6% | CAKI-1 renal 85.7% | A498 renal 77.9% | CCRF-CEM leukemia 27.1%
active: MOLT-4 leukemia 7.62%

COc1cc(CN(CCC(O)N2CCCC2=O)Cc2ccc3c(c2)OCO3)cc(OC)c1OC (stereo not given)
inactive: HCT-15 colon 97.5% | HT29 colon 98.3% | SNB-75 CNS 93.7% | SNB-19 CNS 99.5% | U251 CNS 102% | PC-3 prostate 89.5% | SK-MEL-5 melanoma 111% | UACC-62 melanoma 101% | LOX IMVI melanoma 94.9% | SK-MEL-28 melanoma 117% | SK-MEL-2 melanoma 94.5% | EKVX NSCLC 107% | SN12C renal 105% | UO-31 renal 78.1% | TK-10 renal 112% | ACHN renal 100% | CAKI-1 renal 97.1% | A498 renal 118% | CCRF-CEM leukemia 98.3% | MOLT-4 leukemia 85.2%
